The values below come from PubChem BioAssay (NCI).

Values joined by “and” are separate entries in the source; they are usually repeats but may differ in a detail not shown here. Equal entries are not always repeated. This is part of a sample that, as a whole, favours compounds with a hit. Of some 83,000 tested, about 20% had one in any assay.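 Method: cells in 96-well plates; compound added at one concentration; 48 h incubation; percent growth measured; values under 10 scored active.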 Some structures have more than one record in an assay (separate samples or runs), and their calls can disagree. Active and inactive are the calls of the source.

The subject of the test is SK-MEL-2 melanoma. As to the kind of experiment: NCI-60 one-dose screen, 48 h (100 = growth as untreated, 0 = no growth, -100 = all killed). To be noted: 10 µM unless noted.
For `OC(c1cc(-c2ccc(C(F)(F)F)cc2)nc(C(F)(F)F)c1)C1CCCCN1` (stereo unspecified), the growth is -61% (active) and 21.8% (inactive).
As for `O=C1CSC(=S)N1Cc1cccnc1`, the figure is 85.8% (inactive).
Regarding `O=C(c1ccccc1)C(Br)[N+](=O)[O-]` (stereo unspecified), the growth was 97.5% (inactive).
`CC(/C=N/NC(N)=S)Cc1ccc(C(C)C)cc1` (stereo unspecified): the growth is 54.4% (inactive).
With `Nc1cc(-c2ccccc2)ccc1O`, the growth is 120% (inactive).
Turning to `Oc1c(C(Nc2ccccc2)c2ccccc2)ccc2cccnc12` (stereo unspecified), the growth was 48% (inactive).
`COc1cccc2c1C(=O)c1c(O)c3c(c(O)c1C2=O)C[C@@](O)(C(=O)CO)C[C@@H]3OC1CC(OC(C)=O)C(OC(C)=O)C(C)O1` (stereo partly specified): the growth is -0.534% (active).
`O=[N+]([O-])c1ccc([I+]c2ccccc2)cc1`: the growth is -17.9% (active).
To `O=C1C=CC(=O)N1c1ccccc1` belongs 103% (inactive).
Turning to `O=[N+]([O-])CC(O)c1ccccc1` (stereo unspecified), the growth is 120% (inactive).
Regarding `CCN(CC)CCNc1ccc([N+](=O)[O-])c2sc3ccccc3c(=O)c12`, the growth was 21.6% (inactive).
For the compound `COc1cc(NC(=O)C2=C(C)NC(C)=C(C(=O)Nc3cc(OC)c(Cl)cc3OC)C2c2cccc([N+](=O)[O-])c2)c(OC)cc1Cl`, the growth was 10.2% (inactive).
Consider `CCN(CC)CCNC(Cc1ccccc1)c1ccc(OCc2ccccc2)cc1` (stereo unspecified), for which the growth was 97% (inactive).
Consider `c1ccc(C2NCCNC2c2ccccc2)cc1` (stereo unspecified), for which the growth is 98.7% (inactive).
As for `CCC[CH2][Sn]1([CH2]CCC)[O]C2C(CO)OC(n3ccc(N)nc3=O)C2[O]1` (stereo unspecified), the growth is -91.9% (active).
For the compound `COc1cc2c(c(OC)c1OC)-c1ccc(NCc3ccccc3)c(=O)cc1[C@@H](NC(C)=O)CC2`, the growth was 19.2% (inactive).
